Screening results: PubChem BioAssay, several laboratories
MLLE-PAM2 inh: blocks PAM2 peptide binding to the PABP1 MLLE domain | GST-MLLE / FITC-PAM2 fluorescence polarization | inhibition, % at 20 µM | hit rate 0.36% among 360,000 | AID 588489; in the data active means inhibition above about 35%, passing the limit was not always enough;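 further: plate controls were DMSO wells with GST-MLLE for no effect and wells lacking GST-MLLE protein for full effect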
Efa HMGR inh: blocks class II HMG-CoA reductase of Enterococcus faecalis. purified E. faecalis HMGR, NADPH absorbance 340 nm kinetic. inhibition, % at 10 µM. hit rate 0.41% among 190,000;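 active means inhibition above a set limit, the median over all tested compounds plus 3 SD, cut at about 9.5% in these data; inconclusive means no clear call, values can overlap the other calls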;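 further: enzyme runs in reverse so mevalonate oxidation gives rising NADPH absorbance; 0% = complete reaction with DMSO and 100% = background rate lacking mevalonate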
PHOSPHO1 inh: PHOSPHO1 (human) inhibition; recombinant PHOSPHO1, absorbance phosphatase assay; hit rate 1.1% among 290,000; inhibition, % at 13.3 µM; Q8TCT1; in the data active means inhibition above about 60%
Target sequence (Q8TCT1 whole entry, looked up): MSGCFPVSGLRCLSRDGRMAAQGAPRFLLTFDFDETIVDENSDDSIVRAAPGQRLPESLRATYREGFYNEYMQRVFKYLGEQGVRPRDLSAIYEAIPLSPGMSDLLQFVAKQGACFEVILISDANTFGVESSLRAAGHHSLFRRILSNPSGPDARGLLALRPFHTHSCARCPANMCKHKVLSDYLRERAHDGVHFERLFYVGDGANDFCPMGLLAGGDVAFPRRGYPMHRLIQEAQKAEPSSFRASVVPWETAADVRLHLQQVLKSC
eIF4H inh: inhibitors of RNA binding by human eIF4H. eIF4H fluorescence polarization binding assay. hit rate 0.94% among 290,000. inhibition, % at 35 µM;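 further: calls also rest on retests at 20 µM and on dose response follow-up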
PABP FP inh: PABP-poly(A) binding inhibition; PABP-poly(A) RNA binding, fluorescence polarization; P11940; calls only at 35 µM; hit rate 1% among 290,000;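 further: calls also rest on retests at 20 µM and on dose response follow-up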
* = called active by the depositor; i = inactive; ? = inconclusive; / = no result given; + = active, no number. Sampled rows, rich in hits. Any-hit rate of the full collection: about 2.4%. Unless noted, how the calls were made is not given here.

SMILES | MLLE-PAM2 inh | Efa HMGR inh | PHOSPHO1 inh | eIF4H inh | PABP FP inh
Clc1cccc(-c2nnc(SCc3nc4ccccc4[nH]3)n2Cc2ccco2)c1 | -115.4 | / | 77.0* | 0.1 | i
COc1ccccc1OCC(=O)NCCNC(=O)COc1ccccc1OC | 39.9* | -6.0 | 16.0 | -6.9 | i
COc1ccc(S(=O)(=O)NNC(=O)Nc2ccc(F)cc2)cc1 | 0.9 | / | / | / | /
[O-]/[N+](=C\C=C\c1ccccc1)c1ccccc1 | -0.1 | / | 20.3 | 1.1* | +
CCOC(=O)C1=CNS(=O)(=O)NC1CCc1ccccc1 (stereo not given) | -4.7 | / | / | / | /
O=C(/C=C/c1ccc(O)c(O)c1)c1ccc(S(=O)(=O)N2CCCCCC2)cc1 | -6.8 | -3.9 | -5.1 | 89.6* | i
Cc1ccnc(NC(=O)c2cccc(S(=O)(=O)N3CCCC3)c2)c1 | -6.6 | / | 32.8 | -1.5 | i
Cc1ccc(-n2c(SCC(N)=O)nnc2-c2cccnc2)c(C)c1 | -23.5 | -1.9 | 5.2 | 1.1 | i
Cc1cccc(C(=O)NC(=S)NNC(=O)c2ccccc2Cl)c1 | 24.3 | -0.3 | 28.4 | 7.4 | i
COc1ccc(C(=O)NC(=O)COC(=O)C2CC2C)cc1 (stereo not given) | -5.3 | / | / | / | /
CCOC(=O)c1sc2cc([N+](=O)[O-])cc(SCC(C)C)c2c1N | -37.4 | 2.4 | 64.0* | 29.4 | i
CC(=O)NC(CC(=O)OCC(=O)N1CCc2ccccc21)c1ccccc1 (stereo not given) | 3.6 | / | 27.0 | 8.9 | i
CCCn1c(N)c(C(=O)CSc2nnc(-c3ccoc3C)n2C)c(=O)n(C)c1=O | -2.2 | / | / | / | /
NC(=O)CSc1ncc(-c2ccccc2)[nH]1 | 19.4 | -6.3 | 73.8* | -2.0 | i
Cc1cc(NS(=O)(=O)c2ccc(NC(=O)CSc3nc4ncc(Br)cc4[nH]3)cc2)nc(C)n1 | -65.5 | / | 72.2* | -2.1 | i
C=CCOC(=O)C1=C(C)NC(SC)=C(C#N)C1c1cccs1 (stereo not given) | 8.0 | -0.2 | 25.4 | 2.8 | i
CC[C@]12c3[nH]c4ccc(Cl)cc4c3CCN1C(=O)[C@@H](CC(=O)NCc1ccc(OC)c(OC)c1)C[C@@H]2C(=O)N1CCN(C(=O)c2ccco2)CC1 | -2.5 | / | / | / | /
Fc1ccc(-c2c[nH]c(=S)n2Cc2ccccc2)cc1 | -34.8 | -2.7 | 48.9 | 3.4 | i
COc1cccc(/C=N/NC(=O)c2cc3cc([N+](=O)[O-])ccc3s2)c1O | -17.3 | 0.3 | 83.2* | 23.7 | i
O=C(NCCO)/C(=C\c1cccs1)NC(=O)c1cccs1 | -4.4 | -2.9 | 1.8 | 3.4 | +
Cc1ccc(S(=O)(=O)N2CCOCC2)cc1C(=O)N1C(=O)c2cccc(N)c2C1=O | 10.2 | 6.5 | 20.8 | 56.9* | +
COCCn1c(SC(C(=O)Nc2cc(C)ccc2OC)c2ccccc2)nnc1-c1ccc(Cl)cc1 (stereo not given) | -4.1 | -1.3 | 62.7* | 7.8 | i
CCCS(=O)(=O)N1CCCC(C(=O)N2CCCCC2)C1 (stereo not given) | 2.8 | / | 37.5 | -5.5 | i
CCn1c(CCc2nc3ccccc3[nH]2)n[nH]c1=S | -12.4 | 4.5 | 6.7 | -4.5 | i
O=C(c1ccc2c(c1)CCC2)N1CCN(Cc2ccccc2)CC1 | 12.3 | / | / | / | /
SMILES | MLLE-PAM2 inh | Efa HMGR inh | PHOSPHO1 inh | eIF4H inh | PABP FP inh
NC(=O)CSc1nc2ccccc2c(=O)n1-c1ccccc1 | -2.8 | / | 39.1 | -5.4 | i
CCOC(=O)c1sc(=S)n(-c2ccc3c(c2)OCO3)c1N | 40.0* | -2.6 | -63.2 | 1.3 | i
O=C(CSc1nccn1Cc1ccccc1)NC1CCCC1 | -3.3 | / | -19.7 | 1.0 | i
O=C(NCCN1CCCC1)c1cccc(Cl)c1 | -1.3 | -0.6 | 60.0* | 3.4 | i
Cc1ccc(S(=O)(=O)N2C[C@H]3C(=O)C[C@@H](c4cccs4)N(S(=O)(=O)c4ccc(C)cc4)[C@H]3C[C@H]2c2ccccc2)cc1 | -8.8 | / | / | / | /
C=CCOc1ccccc1/C=c1\sc2nc(=O)c(C)nn2c1=O | 16.4 | 1.2 | -19.8 | 69.1* | i
O=C1CC(=O)c2c1cccc2[N+](=O)[O-] | / | / | -135.4 | 65.1* | +
O=c1nc(Nc2ccccc2)oc2ccccc12 | -14.9 | / | 37.0 | -4.7 | i
COCCn1c(C)cc(C(=O)COC(=O)/C=C/c2ccc(OC)cc2OC)c1C | -10.9 | / | / | / | /
COc1ccc(-c2cc(=O)c3ccc(O)cc3o2)cc1 | 23.0 | / | / | / | /
C/C(=N\NC(=O)c1cccc(F)c1)c1ccc(NC(=O)Cc2ccccc2)cc1 | -0.8 | / | -30.1 | 3.3 | i
Cc1cc(C)nc(N/N=C/c2cc(C)n(CC(F)(F)F)c2C)n1 | -27.9 | 1.3 | -0.1 | -6.5 | i
Cc1ccc(N=Cc2cccc(O)c2O)c(C)c1 | 5.0 | 4.2 | 20.8 | 99.2* | +
COc1ccc(NC(=O)/C(C#N)=C\c2ccc(-c3cc(C(=O)O)ccc3C)o2)cc1 | 17.6 | / | 28.7 | 79.3* | +
COc1ccc(CCn2c(=N)c(S(=O)(=O)c3ccc(C)cc3)cc3c(=O)n4ccccc4nc32)cc1 | 79.3 | / | 17.4 | ? | +
O=C1NC(=O)/C(=C/c2ccc(-c3cc(C(=O)O)ccc3Cl)o2)S1 | -3.2 | / | -10.7 | 92.0* | +
O=C(NC1CCCN(Cc2ccc(Cl)cc2)C1)c1ccoc1 (stereo not given) | -5.5 | / | 7.7 | -1.1 | i
OCCN1CCN(C2CCC(c3ccc(F)cc3)c3ccc(F)cc32)CC1 (stereo not given) | 11.7 | / | / | / | /
Cc1ccc[n+](/C(C(=S)NCc2ccco2)=C(/[O-])c2ccccc2Cl)c1 | 0.8 | -3.8 | 96.6* | 35.9 | i
CCN(Cc1cc2ccc(C)cc2[nH]c1=O)C(=O)c1cccnc1 | / | -2.5 | -6.5 | 84.1* | +
CCCCCCn1c(-c2cccs2)n[nH]c1=S | 13.5 | 5.1 | 28.3 | + | +
CCOC(=O)c1ccc(-n2ccnc2)c(NC(=O)c2ccc(C(C)(C)C)cc2)c1 | 0.0 | -1.3 | -6.7 | -14.1 | i
CCOCCCNC(=S)NCCNc1nc2c(C)cccc2cc1C#N | -33.9 | 0.6 | 61.0* | -2.0 | i
O=c1c2c([nH]c3ccccc13)C(=C1CCCC1)CC2 | 4.1 | 1.4 | 21.0 | 82.3* | +
Cc1ccc(NC(=S)NNC(=O)c2c([N+](=O)[O-])c(C)nn2C)cc1 | -13.7 | -1.8 | 76.1* | 5.9 | i
SMILES | MLLE-PAM2 inh | Efa HMGR inh | PHOSPHO1 inh | eIF4H inh | PABP FP inh
CCCOc1cc(N)ccc1C(=O)OCCN(CC)CC | 0.8 | / | / | / | /
CC(NC(=S)Nc1ccccc1C(F)(F)F)C1CC2CCC1C2 (stereo not given) | 45.5* | -4.3 | 32.2 | -5.3 | i
O=C(C1=C(O)C(=O)N(CC2CCCO2)C1c1ccc(Cl)cc1Cl)c1ccco1 (stereo not given) | 2.4 | / | 27.9 | -16.2 | i
CCn1c(COc2cccc(C)c2C)nnc1SCC(=O)N1CCN(c2ccc(OC)cc2)CC1 | -76.8 | -3.7 | 73.8* | -4.8 | i
Cc1cc2oc(=O)cc(CN3CCCCC3)c2cc1O | 19.1 | / | 60.8* | -3.5 | i
CCOc1ccc(CC(=O)N2CCN=C2SC)cc1 | -3.3 | -1.9 | 17.0 | -5.1 | +
O=C(O)Cc1ccc(O)c(F)c1 | 3.2 | -6.6 | -3.8 | -5.0 | i
